PubChem BioAssay
Calls of active or inactive are those of the source.

Assays:
[1] = system: Plasmodium falciparum Sir2 (PF13_0152, Sir2A); assay: pfSir2 binders on small-molecule microarrays, primary screen, biochemical, small-molecule microarray, 635 nm fluorescence (AID 1098); settings: small-molecule microarray binding, fluorescence 635 nm; higher = more signal;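 note: score merges spot fluorescence intensity with its signal-to-noise ratio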
[2] = small-molecule microarray binders of probe aDKK1, primary screen, biochemical, biotinylated probe, 635/667 nm fluorescence (AID 1099); settings: higher = more signal;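 note: score merges 667nm spot fluorescence with signal to noise across triplicate slides; reference of the scale not given here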
[3] = small-molecule microarray binders of probe aCHRDL2, primary screen, biochemical, biotinylated probe, 635/667 nm fluorescence (AID 1100); settings: higher = more signal
[4] = splicing luciferase reporter signal modulators, primary screen, spliceosome inhibition project, cell-based, HEK293, splice +/- reporter (AID 1101); settings: luminescence, 24 h, higher = more signal, called active from +8 up or from −8 down;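 note: HEK293 cells carrying a splicing-competent luciferase reporter gene; test concentration not given here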
[5] = target: Fibroblast growth factor 10 (Homo sapiens) (UniProt O15520); assay: FGF10 binders on small-molecule microarrays, primary screen, biochemical, small-molecule microarray, 635 nm fluorescence (AID 1102); settings: FGF10 binding, fluorescence 635 nm, higher = more signal
[6] = system: glycogen synthase kinase-3 (GSK3A per assay name; protocol says GSK3B); assay: GSK3 binders on small-molecule microarrays, primary screen, biochemical, small-molecule microarray, 635 nm fluorescence, GSK3A (AID 1103); settings: small-molecule microarray binding, fluorescence 635 nm; higher = more signal; note: the record names both GSK3A and GSK3B
[7] = target: Epidermal growth factor receptor (Homo sapiens) (UniProt P00533); assay: EGFR binders on small-molecule microarrays, primary screen, biochemical, small-molecule microarray, 635 nm fluorescence (AID 1104); settings: EGFR binding, higher = more signal;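 note: score merges 667 nm emission intensity with spot signal to noise over triplicate slides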
[8] = target: Follistatin-related protein 3 (Homo sapiens) (UniProt O95633); assay: FSTL3 binders on small-molecule microarrays, primary screen, biochemical, small-molecule microarray, 635 nm fluorescence (AID 1105); settings: FSTL3 binding, higher = more signal;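 note: score merges emission near 667 nm and signal to noise per printed spot across three slides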
[9] = target: Dickkopf-related protein 1 (Homo sapiens) (UniProt O94907); assay: DKK1 binders on small-molecule microarrays, primary screen, biochemical, small-molecule microarray, 635 nm fluorescence scan (AID 1106); settings: DKK1 binding, higher = more signal;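 note: score merges emission near 667 nm with signal to noise over three replicate slides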
[10] = system: Inhibin beta A chain (activin A); assay: INHBA (activin A) binders on microarrays, primary screen, biochemical, small-molecule microarray, 635 nm fluorescence scan (AID 1107); settings: small-molecule microarray binding, higher = more signal;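 note: mouse activin A protein probed at 4.33 µg/mL on printed slides; score merges bound-protein fluorescence near 667 nm with spot signal-to-noise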

Chain of Follistatin-related protein 3 (Homo sapiens) (O95633 whole entry, looked up): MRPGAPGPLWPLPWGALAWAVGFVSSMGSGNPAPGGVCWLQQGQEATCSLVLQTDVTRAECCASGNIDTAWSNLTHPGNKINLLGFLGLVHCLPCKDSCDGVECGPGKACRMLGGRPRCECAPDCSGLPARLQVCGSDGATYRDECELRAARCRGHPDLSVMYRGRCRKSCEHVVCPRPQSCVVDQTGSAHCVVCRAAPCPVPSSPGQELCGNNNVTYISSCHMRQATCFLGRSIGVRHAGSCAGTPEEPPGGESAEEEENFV
Chain of Fibroblast growth factor 10 (Homo sapiens) (O15520 whole entry, looked up): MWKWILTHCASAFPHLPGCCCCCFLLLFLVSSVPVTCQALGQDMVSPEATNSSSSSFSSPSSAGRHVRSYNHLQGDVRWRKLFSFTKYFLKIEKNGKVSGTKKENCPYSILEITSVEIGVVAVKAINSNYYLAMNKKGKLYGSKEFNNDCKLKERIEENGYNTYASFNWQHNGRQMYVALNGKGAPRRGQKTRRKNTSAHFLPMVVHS
Chain of Dickkopf-related protein 1 (Homo sapiens) (O94907 whole entry, looked up): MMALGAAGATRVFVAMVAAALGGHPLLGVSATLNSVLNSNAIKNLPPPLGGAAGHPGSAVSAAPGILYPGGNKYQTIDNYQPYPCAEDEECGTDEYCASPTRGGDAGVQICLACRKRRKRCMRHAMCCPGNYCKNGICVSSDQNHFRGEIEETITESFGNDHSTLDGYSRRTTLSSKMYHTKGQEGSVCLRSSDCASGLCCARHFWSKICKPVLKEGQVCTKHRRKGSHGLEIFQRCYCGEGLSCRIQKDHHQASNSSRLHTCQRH
Chain of Epidermal growth factor receptor (Homo sapiens) (P00533 whole entry, looked up): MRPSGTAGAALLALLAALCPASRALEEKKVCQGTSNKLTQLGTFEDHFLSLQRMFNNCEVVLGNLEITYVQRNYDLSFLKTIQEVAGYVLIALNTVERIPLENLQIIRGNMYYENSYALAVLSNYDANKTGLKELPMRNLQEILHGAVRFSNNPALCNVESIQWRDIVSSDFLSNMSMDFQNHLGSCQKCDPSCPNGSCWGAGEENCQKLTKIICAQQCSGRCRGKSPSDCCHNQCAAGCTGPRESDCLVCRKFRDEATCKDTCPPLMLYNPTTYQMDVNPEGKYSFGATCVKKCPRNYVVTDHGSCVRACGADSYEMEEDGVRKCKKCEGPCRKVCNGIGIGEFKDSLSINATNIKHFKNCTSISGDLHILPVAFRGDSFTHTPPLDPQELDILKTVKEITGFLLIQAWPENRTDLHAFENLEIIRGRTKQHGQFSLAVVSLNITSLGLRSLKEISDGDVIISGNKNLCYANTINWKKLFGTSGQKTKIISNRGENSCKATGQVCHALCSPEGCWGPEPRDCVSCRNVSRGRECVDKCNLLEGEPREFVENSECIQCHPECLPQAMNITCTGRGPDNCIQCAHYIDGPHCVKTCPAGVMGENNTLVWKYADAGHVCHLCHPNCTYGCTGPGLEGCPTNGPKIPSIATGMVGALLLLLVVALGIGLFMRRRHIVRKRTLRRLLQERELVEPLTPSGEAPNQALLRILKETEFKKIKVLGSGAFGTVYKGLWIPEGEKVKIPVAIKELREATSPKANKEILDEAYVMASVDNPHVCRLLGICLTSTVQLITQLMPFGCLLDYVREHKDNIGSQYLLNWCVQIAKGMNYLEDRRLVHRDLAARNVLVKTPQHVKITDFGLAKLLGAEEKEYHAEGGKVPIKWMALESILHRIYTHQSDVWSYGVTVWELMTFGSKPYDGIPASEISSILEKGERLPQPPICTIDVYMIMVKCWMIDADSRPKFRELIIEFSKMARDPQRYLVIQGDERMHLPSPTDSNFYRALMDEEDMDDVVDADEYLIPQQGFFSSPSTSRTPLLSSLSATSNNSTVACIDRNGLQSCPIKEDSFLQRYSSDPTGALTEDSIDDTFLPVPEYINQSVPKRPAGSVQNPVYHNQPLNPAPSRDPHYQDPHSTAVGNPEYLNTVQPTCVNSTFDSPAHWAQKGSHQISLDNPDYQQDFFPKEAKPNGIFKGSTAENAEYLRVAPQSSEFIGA

Compound	composite z-score [1]	composite z-score [2]	composite z-score [3]	z-score [4]	composite z-score [5]	composite z-score [6]	composite z-score [7]	composite z-score [8]	composite z-score [9]	composite z-score [10]
C=C[C@H](OC)[C@@H](OC(=O)Nc1ccc(SC)cc1)c1ccc(OCCO)cc1	1.08	0.242	0.796	-1.96 (inactive)	0.141	0.0735	-0.196	-0.275	0.155	-0.176
C=CCOC(=O)[C@@H]1[C@H]2C(=O)O[C@H](c3ccccc3)[C@H](c3ccccc3)N2[C@H](c2ccc(OCCOC(=O)[C@H]3C[C@H]4C(=O)N[C@@H](CC(C)C)C(=O)N4[C@H]3c3cccc(OCCO)c3)cc2)[C@@]12C(=O)Nc1ccc(I)cc12	1.41	0.169	-0.135	-0.835 (inactive)	1.23	1.32	0.694	1.25	0.836	0.255
CCCC[C@H]1OB(O)C[C@H]2C1=C(C)Cn1c(=O)n(-c3ccccc3)c(=O)n12	0.161	-0.291	-0.67	-0.293 (inactive)	0.49	0.37	0.512	0.662	0.779	0.255
CCCNC(=O)[C@@]1(c2ccc([N+](=O)[O-])cc2)CC(=O)N(CC23CC4CC(CC(C4)C2)C3)[C@@H]1c1ccc(CO)cc1I	0.441	0.563	0.195	1.58 (inactive)	0.193	0.588	0.27	0.236	0.0305	0.655
CN(C)CCCCCCNC(=O)[C@@H]1C[C@@H]2C(=O)NCC(=O)N2[C@@H]1c1cccc(OCCO)c1	1.39	0.156	-0.0688	0.0236 (inactive)	1.34	1.36	0.654	1.48	1.28	0.433
O=C(CS)NCCCCCCNC(=O)[C@H]1C[C@H]2C(=O)N3CCC[C@H]3C(=O)N2[C@H]1c1ccc(O)cc1	1.63	0.104	0.0018	1.46 (inactive)	0.732	-0.477	-0.154	0.972	0.317	0.487
CCCCCN1CC=CC23O[C@@H]4C=CCCOC(=O)C4[C@H]2C(=O)N(CCCO)[C@@H]3C1=O (stereo not given in full)	1.06	-0.117	-0.141	-0.588 (inactive)	-0.0549	-0.452	-0.928	-0.344	0.0124	-0.166
CCOC(=O)C[C@H]1[C@H](OC(=O)c2ccc(C(=O)c3ccccc3)cc2)[C@@H](NC(=O)c2ccc3ccccc3n2)c2cc(OCCCO)ccc2N1C(=O)c1ccc2ccccc2n1	0.143	0.492	0.661	-0.679 (inactive)	0.418	0.232	0.703	0.154	0.0952	0.41
Oc1ccc2cc[n+](Cc3cccc(OC(F)(F)F)c3)cc2c1	1.36	-0.319	-0.576	0.609 (inactive)	0.837	-0.477	1.2	1.24	0.732	0.826
C=CCC(OC(C)=O)[C@@H]1[C@@H](N(Cc2ccc(-c3ccccc3)cc2)C(=O)c2ccc(C)cc2)c2cc(OCCCO)ccc2N1C(=O)c1ccc2ccccc2n1 (stereo not given in full)	-0.124	-0.053	0.529	-1.84 (inactive)	-0.0241	-0.609	-0.236	-0.374	-0.144	1.39
CC(C)C(CO)N1C(=O)[C@@H]2[C@H]3C(=O)OCC=C[C@H]3OC23C=CCN(c2ccc4ccccc4c2)C(=O)[C@@H]13 (stereo not given in full)	0.233	-0.387	0.343	0.0617 (inactive)	-0.617	-1.15	-1.04	-1.3	-0.688	-0.141
O=C1O[C@@H](c2ccccc2)[C@@H](c2ccccc2)N2[C@@H](c3ccc(O)cc3)[C@]3(C(=O)Nc4ccccc43)[C@@H](C(=O)N3CCCCCCC3)[C@H]12	2.02	2.5	1.53	-1.29 (inactive)	1.03	1.32	1.27	1.58	1.56	1.98
CC(=O)N1Cc2ccccc2C[C@@]2(N=C(c3ccc(OCCCO)cc3)O[C@H]2c2ccccc2)C1=O	1.54	0.927	0.82	-2.97 (inactive)	1.16	1.09	0.361	1.19	0.653	1.03
[N-]=[N+]=Nc1ccccc1[C@@H]1OC(c2ccc(OCCCO)cc2)=N[C@]1(CCS(=O)(=O)c1ccccc1)C(=O)N1CCCCC1	1.39	1.63	1.41	-0.261 (inactive)	1.05	0.85	0.098	0.811	-0.423	1.36
C=CC[C@@]1(C(=O)NCc2ccccc2)N=C(c2ccc(OCCCO)cc2)O[C@@H]1c1ccccc1CN=[N+]=[N-]	1.1	0.9	0.953	0.147 (inactive)	1.15	0.0389	-0.282	0.849	0.0805	0.835
COCCCNC(=O)[C@@]1(Sc2ccc(C)cc2)CC(=O)N(Cc2ccccc2)[C@@H]1c1ccc(CO)cc1	1.54	0.0112	0.144	-0.74 (inactive)	-0.342	-0.21	-0.58	-0.702	-0.344	-0.29
C=C(CCCC)C(=O)CC[C@H](OC(C)=O)c1ccc(CO)o1	0.621	-0.402	-0.456	-1.14 (inactive)	0.123	0.2	-0.567	-0.139	-0.0639	1.24
Cc1cccc(/C=C/C=O)c1	0	-0.101	0.558	0.465 (inactive)	-0.0736	-0.0687	-0.391	0.119	-0.214	0.561
CC[C@@H]1C=C(C(=O)O)[C@H](c2ccc(C(C)C)cc2)N1S(=O)(=O)c1ccc(C)cc1	1.25	1.1	0.86	-0.0593 (inactive)	1.08	1.15	0.001	1.18	-0.172	0.769
CC(=O)n1cc(C(O)C2C=CC3C(=O)N(c4ccccc4)C(=O)C3N2Nc2ccc(C#N)cc2)c2ccccc21 (stereo not given)	0.696	0.415	1.07	0.888 (inactive)	0.879	0.186	-0.105	0.0519	-0.817	0.854
COC(=O)C(CC#Cc1ccc2c(c1)[C@]1(C(=O)N2)[C@H](C(=O)N2CCCCCCC2)[C@H]2C(=O)O[C@H](c3ccccc3)[C@H](c3ccccc3)N2[C@@H]1c1ccccc1OCCO)C(=O)OC	2.14	3.1	1.75	0.13 (inactive)	1.47	1.47	1.96	1.73	2.58	1.79
